# An excerpt weighted towards active compounds, which were near 27% of everything screened.
# CYP2C19 activ = cytochrome P450 2C19 (human) activation. AID 1025. activation factor at 5 µM. recombinant CYP2C19, luciferin-H EGE luminescence; active compounds read high; 0 = fully inhibited enzyme, 1 = untreated enzyme. 96,000 tested, under 10 active. P33261;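 active = activation factor of at least 2 at 5 µM in the primary screen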;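 also: 0 = wells with 2.5 mM tranylcypromine and 1 = vehicle-only wells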
# CYP2C9 act = CYP2C9 (human) activation; P11712; recombinant CYP2C9, luciferin-H conversion, luminescence; active compounds read high; factor 1 = untreated enzyme, 0 = blocked; activation factor at 5 µM; hit rate 1.4% among 96,000; AID 1024;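 active = activation factor of 2 or more for CYP2C9 at a 5 µM dose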;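 also: 0 = sulfaphenazole-blocked wells and 1 = vehicle-only wells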
# Target sequence (P11712 whole entry, looked up): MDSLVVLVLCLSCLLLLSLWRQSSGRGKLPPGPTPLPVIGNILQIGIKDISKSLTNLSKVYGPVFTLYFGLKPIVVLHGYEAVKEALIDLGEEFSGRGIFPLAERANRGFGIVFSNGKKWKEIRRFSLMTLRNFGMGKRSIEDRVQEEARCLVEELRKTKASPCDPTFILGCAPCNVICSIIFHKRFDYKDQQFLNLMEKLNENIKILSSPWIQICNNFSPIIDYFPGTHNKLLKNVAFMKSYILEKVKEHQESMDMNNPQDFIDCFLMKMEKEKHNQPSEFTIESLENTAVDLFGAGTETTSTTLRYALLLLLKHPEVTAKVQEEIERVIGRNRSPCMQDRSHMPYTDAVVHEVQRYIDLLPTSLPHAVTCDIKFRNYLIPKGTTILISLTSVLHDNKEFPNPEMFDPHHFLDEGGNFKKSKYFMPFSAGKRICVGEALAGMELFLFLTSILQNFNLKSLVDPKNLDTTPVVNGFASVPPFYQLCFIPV
# CYP2C9 inhib = blocks human cytochrome P450 2C9 | hit rate 20% among 96,000 | AID 777 | inhibition, % at 5 µM | CYP2C9 Supersomes, luciferin-H conversion, luminescence;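 active = blocking of liver enzyme CYP2C9 beyond about 50% at 5 µM, limit read from the data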
# CYP2C19 inh = blocks human cytochrome P450 2C19. P33261. hit rate 21% among 96,000. CYP2C19 Supersomes, luciferin-H EGE luminescence, 30 min. AID 778. inhibition, % at 5 µM;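 active = CYP2C19 inhibition above a set limit at 5 µM in the primary screen, cut at about 50% in these data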;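 also: plate controls were negative control wells for no effect and 2.5 mM tranylcypromine positive control for full effect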
# Cav32 inh = human Cav3.2 channel inhibition, primary screen; O95180; Cav3.2-expressing cells, Fluo-4 calcium fluorescence FDSS; active compounds read low; B-score at 10 µM; hit rate 4% among 100,000; AID 449739;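 active = single-dose well whose peak fluorescence ratio is a statistical outlier from its plate by either plate-standardised score or position-corrected B-score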
# Pyk2 oligo antag = Pyk2 (human) oligomerization antagonism | Q14289 | Q293 cells, Pyk2 FERM NanoBiT luminescence; active compounds read low | z-score (the deposit names both 25 µM and 10 µM) | hit rate 0.83% among 99,000;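 active = Z-score of -3 or lower, scaled per plate to the spread of control and sample wells; inactive = z-score above -3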;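 also: negative z-score means lost luminescence so less FERM oligomerization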
# The depositor's hits bear a star; nt = not tested or not shown.
SMILES,CYP2C19 activ,CYP2C9 act,CYP2C9 inhib,CYP2C19 inh,Cav32 inh,Pyk2 oligo antag
COc1ccc(N2CCN(c3cc(=O)n(Cc4ccc(F)cc4)c(=O)[nH]3)CC2)cc1,1.1,1.1,-14.2,-12.4,-4.93*,nt
COC(=O)c1cn(C)c2ccc(S(=O)(=O)N3CCCCC3)cc2c1=O,nt,nt,nt,nt,0.0204,-0.24
CC(C)CNC(=O)COC(=O)CCC(=O)c1ccc(F)cc1,0.6,0.8,16.6,36.5,0.785,1.2
c1ccc2c3c(cc(N4CCOCC4)c2c1)OC1(N2CCOCC2)CCCCC1O3 (stereo not drawn),0,0.2,79.5*,95.1*,-1.75,-0.25
O=C(CSc1nc(-c2ccccc2)nc2ccccc12)Nc1nccs1,1,0.8,18.7,2.9,0.518,0
O=C(NCc1ccccc1)NC(=O)c1ccccc1,0.6,1,4.8,37.3,-1.78,0.67
CCS(=O)(=O)N1CCC(C(=O)OCC(=O)c2ccc(Br)cc2)CC1,nt,nt,nt,nt,-0.142,0.89
Cc1ccc(CNC(=O)CN(C)S(=O)(=O)c2cccc3nsnc23)cc1,0.4,0.8,23.6,59.2*,nt,0.69
CCOC(=O)N1CCN(CCC(=O)Nc2ccccc2OC)CC1,nt,nt,nt,nt,-0.619,-1.02
O=C(Nc1ccc(Cl)cc1)c1cc2nc(-c3ccco3)cc(C(F)(F)F)n2n1,0.8,0.3,70.9*,16.7,0.793,-0.3
COc1ccc(CC(=O)Nc2c3c(nn2-c2ccccc2C)CS(=O)C3)cc1 (stereo not drawn),nt,nt,nt,nt,-3.05,0.61
CCCCNC(=O)c1onc(CSc2ccc(F)cc2)c1C(=O)O,0.9,0.4,58.0*,6.3,-0.299,nt
COc1cc(OC)cc(C(=O)NCCN2CCOCC2)c1,1,1.2,-15.2,2.1,0.529,0.22
CC1CCC(NC(=O)c2ccc3c(c2)S(=O)(=O)c2ccccc2C3=O)CC1 (stereo not drawn),nt,nt,nt,nt,0.34,nt
CN1CCN(/C=N/c2c(C#N)cnn2C)CC1,1.1,1,-3.1,-12.6,0.359,-0.49
COC(=O)c1cccc(NC(=O)CCCOc2ccccc2)c1,0.2,0.4,59.2*,80.2*,-0.252,1.6
O=C(Nc1ccc(-c2nc3ccccc3o2)cc1)c1ccc2c(c1)OCO2,0.9,0.9,14.9,7.2,-4.37,2.13
CCc1ccc(Cn2nnc(C(=O)Nc3ccc(OC)cc3OC)c2N)cc1,1.1,3.4*,-237.8,-7.5,0.599,nt
O=C(CN1CCN(C(=O)c2ccco2)CC1)Nc1cc(Cl)ccc1Cl,0.8,0.7,29.9,19.7,-1.04,0.94
Cc1ccc(-c2cc(C(=O)Nc3ccc4c(c3)OCCO4)c3ccccc3n2)cc1,0.8,0.2,76.2*,23.2,-0.464,-1.79
COC(=O)c1ccc(/C=N/NC(=O)c2cccc(F)c2)cc1,0.9,0.9,7.1,14.2,0.668,-0.1
O=C(NC1CCCC1)C(c1ccsc1)N(C(=O)Cc1cccs1)c1cccc(F)c1 (stereo not drawn),1,0.9,8.2,3.0,-0.143,-0.17
CCN(CC)C(=O)C(=O)N/N=C/c1ccc(Br)cc1,0.7,0.8,17.6,34.9,1.78,2.15
CCS(=O)(=O)N1Cc2ccccc2CC1C(=O)Nc1nc2ccccc2s1 (stereo not drawn),nt,nt,nt,nt,nt,0
COc1ccccc1Cn1nnc2c(=O)[nH]c(C3CCN(C(=O)c4ccccc4Cl)CC3)nc21,0.2,0.1,94.4*,75.3*,0.87,-2.2
SMILES,CYP2C19 activ,CYP2C9 act,CYP2C9 inhib,CYP2C19 inh,Cav32 inh,Pyk2 oligo antag
Brc1ccc2ncnc(NCc3ccccc3)c2c1,0.3,0.5,49.1,74.4*,0.0729,-0.63
CN1CCN(S(=O)(=O)c2ccc3c(c2)OCCO3)CC1,0.5,1.2,-21.5,45.7,-0.304,0.2
NC(=O)c1ncc(C(F)(F)F)cc1Oc1ccc(C(F)(F)F)cc1,0.2,0.8,19.3,75.3*,0.507,0.31
CNC(=O)c1csc(-c2ccc(C)cc2)n1,0.9,0.7,29.2,12.7,-0.584,0.36
Cc1cc(C(=O)NC(C)c2ccc3c(c2)OCO3)cs1 (stereo not drawn),0.1,0.4,59.8*,90.4*,-3.46,-0.45
CC(C)OC(=O)CN1C(=O)C(C)(C)Oc2ccc(C(=O)NC3CC3)cc21,0.9,0.7,34.2,12.4,0.964,-0.47
CCN(CC)C(=O)C(=O)c1cccn1-c1cccc(Cl)c1C#N,0.2,0.6,42.6,81.0*,0.481,-0.35
COc1cccc(NC(=O)CNC(=O)c2ccccc2)c1,0.5,0.5,45.7,50.5*,0.218,0.31
O=C(NC(=O)c1cccc(OC(F)(F)C(F)F)c1)OC1CCS(=O)(=O)C1 (stereo not drawn),0.9,0.9,6.0,6.0,0.498,0.59
CCCCC(SCC(=O)Nc1ccccc1)C(=O)O (stereo not drawn),0.8,0.3,70.5*,16.3,-0.165,0.94
COc1ccc(N(Cc2ccco2)C(=O)c2ccccc2F)cc1OC,0.3,0.2,79.9*,70.6*,-2.76,0.01
CN(CC(=O)N1CCN(c2ccccn2)CC1)S(=O)(=O)c1ccc(Br)cc1,0.4,1.4,-41.9,63.0*,0.817,-0.17
CC(=O)OC1c2ccccc2C(=O)N1Cc1ccccc1Cl (stereo not drawn),0,1.2,-17.9,98.9*,0.0699,nt
COc1cc(/C=C/C(=O)NNc2c(F)c(F)cc(F)c2F)ccc1OC(F)F,0.3,0.9,8.2,72.8*,-4.34*,0.64
Cc1ccc(S(=O)(=O)N2CCN(C(=O)CCC(=O)OCC(=O)Nc3cccc(C#N)c3)CC2)cc1,0.2,0.3,75.0*,77.7*,0.0249,1.21
CC(=O)NCCc1csc(-c2ccccc2)n1,nt,nt,nt,nt,1.13,0.75
Cc1ccc(S(=O)(=O)N2CCCN(S(=O)(=O)c3ccc(C(F)(F)F)cc3)CC2)cc1,0.7,2.5*,-148.7,33.1,-0.0441,0.24
CCCn1c(SCC(=O)c2cc(OC)ccc2OC)nnc1C(C)C,0.1,0.8,16.3,92.5*,0.0136,0.17
CCCCSC1=C(C#N)C(c2ccccc2C)C(C(=O)OCC)C(=O)N1 (stereo not drawn),0.4,0.3,66.4*,60.9*,-2.52,-2.05
Cc1nnc(SCc2nc3ccccc3s2)n1-c1ccccc1,nt,nt,nt,nt,0.772,0.1
Cn1c(/C=N/NC(=O)c2ccccc2Br)nc2ccccc21,0.3,0.4,61.7*,69.2*,-4.34*,-1.33
Cc1cc(NS(=O)(=O)c2ccc(NC(=O)c3ccoc3C)cc2)nc(C)n1,0.9,0.8,23.5,5.2,0.403,0.06
O=C(c1cccc(Cl)c1Cl)N1CCN(c2ccccn2)CC1,0.5,0.5,46.4,45.3,1.16,-0.06
Cc1cc(C(=O)Cn2nnc3ccccc3c2=O)c(C)n1-c1c(C)n(C)n(-c2ccccc2)c1=O,1,0.8,23.3,2.3,0.325,-0.46
COc1ccc(C(=O)CSc2nnc(-c3cc(C)cc(C)c3)o2)cc1,0.4,1.1,-13.4,62.2*,-0.466,0.94
CCCn1c(SCC(=O)NC2CCCC(C)C2C)n[nH]c1=O (stereo not drawn),1.1,1,-0.5,-6.1,-0.00715,0.08
Cc1nc2c(-c3ccc(F)cc3)c(C)nn2c(C)c1CCC(=O)N1CCN(c2ccc(F)cc2)CC1,0.4,0.3,67.2*,62.5*,-6.17*,nt

# High-throughput results from PubChem BioAssay.
